Results as given in PubChem BioAssay (NCATS).
Inconclusive results are not listed. The source made the active and inactive calls. Unless noted, calls follow the shape of the full dose curve.

Columns and labels:
[1] = target: Estrogen receptor (Homo sapiens) (UniProt P03372); assay: qHTS assay for small molecule antagonists of estrogen receptor alpha signaling (AID 588513; active = well fitted curve in the direction sought with a large enough effect in the signal ratio, with a control signal flat, not every such curve was filed as active; the % refers to the signal ratio; also: % is scaled to controls: 0 for no effect and ±100 for the full control effect)
Method in brief: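 Beta-lactamase reporter, antagonist mode, HEK 293 GripTite cells; 0.5nM E2 stimulus, 18 h, 37 C; CCF4 dye 2 h RT; fluorescence. IC50 and efficacy from Hill fits, normalized to E2 and DMSO.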

[2] = target: Androgen receptor (Homo sapiens) (UniProt P10275); assay: qHTS assay for small molecule agonists of androgen receptor signaling (AID 588515; active = well fitted curve in the direction sought with a large enough effect in the signal ratio, with a control signal flat; the % refers to the signal ratio; also: % is scaled to controls: 0 for no effect and ±100 for the full control effect); conditions: AR-UAS-bla HEK293, beta-lactamase ratio, agonist 16 h; stronger effect = higher value
Sequence of Androgen receptor (Homo sapiens) (P10275 whole entry, looked up): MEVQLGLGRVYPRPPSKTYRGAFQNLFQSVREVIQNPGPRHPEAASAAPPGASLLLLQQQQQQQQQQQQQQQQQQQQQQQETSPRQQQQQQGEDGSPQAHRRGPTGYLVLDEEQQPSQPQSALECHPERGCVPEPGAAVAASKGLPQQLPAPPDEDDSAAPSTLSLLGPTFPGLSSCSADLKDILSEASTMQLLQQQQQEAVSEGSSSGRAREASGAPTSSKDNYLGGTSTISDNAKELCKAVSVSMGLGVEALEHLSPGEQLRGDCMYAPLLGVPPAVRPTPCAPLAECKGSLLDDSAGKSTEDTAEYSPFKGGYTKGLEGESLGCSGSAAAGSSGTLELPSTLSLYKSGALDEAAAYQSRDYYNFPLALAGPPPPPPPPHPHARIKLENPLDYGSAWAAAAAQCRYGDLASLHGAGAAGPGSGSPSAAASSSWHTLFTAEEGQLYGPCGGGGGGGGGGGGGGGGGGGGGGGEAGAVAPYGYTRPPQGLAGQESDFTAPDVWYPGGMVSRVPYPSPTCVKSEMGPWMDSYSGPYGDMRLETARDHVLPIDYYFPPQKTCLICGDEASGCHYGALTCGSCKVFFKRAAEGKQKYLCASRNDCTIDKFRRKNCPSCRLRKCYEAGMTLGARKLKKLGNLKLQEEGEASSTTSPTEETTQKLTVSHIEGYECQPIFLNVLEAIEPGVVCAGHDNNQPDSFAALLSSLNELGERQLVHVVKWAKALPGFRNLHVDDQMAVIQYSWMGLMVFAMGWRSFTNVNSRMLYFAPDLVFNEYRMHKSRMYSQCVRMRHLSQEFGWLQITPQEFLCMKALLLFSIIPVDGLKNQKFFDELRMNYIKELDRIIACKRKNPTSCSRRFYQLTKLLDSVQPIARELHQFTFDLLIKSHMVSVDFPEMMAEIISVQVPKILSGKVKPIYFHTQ
Method in brief: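 EC50 and efficacy came from Hill fits of titrations (up to 92 uM) normalized to 30 nM R1881 as 100% and DMSO as 0%. Compound exposure was 16 h at 37 C on AR-UAS-bla HEK293 cells, with a 405/460/530 nm CCF4 fluorescence read.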

[3] = target: Androgen receptor (Homo sapiens) (UniProt P10275); assay: qHTS assay for small molecule antagonists of androgen receptor signaling (AID 588516; active = well fitted curve in the direction sought with a large enough effect in the signal ratio, with a control signal flat, not every such curve was filed as active; the % refers to the signal ratio; also: % is scaled to controls: 0 for no effect and ±100 for the full control effect)
Method in brief: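 HEK293 AR-UAS-bla cells, 10% dialyzed FBS medium; cpd titration + R1881 10 nM final, 16 h 37 C; CCF4 2 h RT; FRET ratio; IC50/efficacy via Hill fit.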

[4] = target: Bile acid receptor (Homo sapiens) (UniProt Q96RI1); assay: qHTS assay for small molecule antagonists of farnesoid X receptor signaling (AID 588526); also: % is scaled to controls: 0 for no effect and ±100 for the full control effect
Sequence of Bile acid receptor (Homo sapiens) (Q96RI1 whole entry, looked up): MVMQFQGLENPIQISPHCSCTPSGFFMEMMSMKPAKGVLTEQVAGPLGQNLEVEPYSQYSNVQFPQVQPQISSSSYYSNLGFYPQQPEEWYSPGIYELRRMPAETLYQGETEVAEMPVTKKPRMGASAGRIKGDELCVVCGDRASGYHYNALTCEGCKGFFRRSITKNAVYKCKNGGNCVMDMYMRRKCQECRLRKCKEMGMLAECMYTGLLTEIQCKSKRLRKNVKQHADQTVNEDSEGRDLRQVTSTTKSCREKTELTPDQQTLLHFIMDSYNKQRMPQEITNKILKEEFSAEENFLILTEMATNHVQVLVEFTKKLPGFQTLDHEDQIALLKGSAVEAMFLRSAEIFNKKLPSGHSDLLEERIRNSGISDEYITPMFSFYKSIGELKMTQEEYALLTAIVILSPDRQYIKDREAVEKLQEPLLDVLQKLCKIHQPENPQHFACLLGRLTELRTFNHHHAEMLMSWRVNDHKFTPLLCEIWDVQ
Method in brief: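 Beta-lactamase reporter antagonist mode: HEK293T FXR-UAS-bla cells, titrated compound, CDCA stimulation, 16 h 37 C, CCF4 dye 2 h RT. Data normalized to CDCA 50 uM and DMSO; Hill-fit IC50.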

[5] = target: Glucocorticoid receptor (Homo sapiens) (UniProt P04150); assay: qHTS assay for small molecule agonists of glucocorticoid receptor signaling (AID 588532; active = well fitted curve in the direction sought with a large enough effect in the signal ratio, with a control signal flat; the % refers to the signal ratio;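 also: 100% = dexamethasone at 0.1 µM and 0% = DMSO only wells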); conditions: HeLa MMTV-bla, beta-lactamase ratio, agonist, 18 h; stronger effect = higher value; percent of dexamethasone control, DMSO zero
Sequence of Glucocorticoid receptor (Homo sapiens) (P04150 whole entry, looked up): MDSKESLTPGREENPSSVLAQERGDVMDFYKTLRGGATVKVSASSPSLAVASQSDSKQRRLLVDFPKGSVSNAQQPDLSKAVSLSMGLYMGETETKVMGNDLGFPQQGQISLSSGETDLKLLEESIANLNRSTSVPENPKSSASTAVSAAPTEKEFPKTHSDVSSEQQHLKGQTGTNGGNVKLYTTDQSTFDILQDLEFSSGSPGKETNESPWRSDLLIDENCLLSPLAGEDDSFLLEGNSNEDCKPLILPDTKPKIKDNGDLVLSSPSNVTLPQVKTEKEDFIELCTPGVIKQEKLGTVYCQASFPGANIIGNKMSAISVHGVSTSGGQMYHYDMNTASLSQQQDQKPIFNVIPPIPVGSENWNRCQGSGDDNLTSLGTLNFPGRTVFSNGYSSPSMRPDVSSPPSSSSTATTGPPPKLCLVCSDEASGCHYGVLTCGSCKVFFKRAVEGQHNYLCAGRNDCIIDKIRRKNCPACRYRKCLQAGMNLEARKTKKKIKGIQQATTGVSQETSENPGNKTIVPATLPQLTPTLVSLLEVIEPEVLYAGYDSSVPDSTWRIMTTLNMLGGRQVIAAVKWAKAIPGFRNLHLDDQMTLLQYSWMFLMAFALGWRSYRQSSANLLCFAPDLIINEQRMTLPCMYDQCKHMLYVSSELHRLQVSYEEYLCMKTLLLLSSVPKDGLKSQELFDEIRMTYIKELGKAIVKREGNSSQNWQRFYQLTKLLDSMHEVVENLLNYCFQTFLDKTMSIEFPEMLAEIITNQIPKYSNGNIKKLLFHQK
Method in brief: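 Quantitative HTS using CellSensor MMTV-bla HeLa cells in charcoal/dextran-treated serum; compounds tested up to 92 uM. After 18 h at 37 C, CCF4 dye reported reporter induction.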

[6] = target: Glucocorticoid receptor (Homo sapiens) (UniProt P04150); assay: qHTS assay for small molecule antagonists of glucocorticoid receptor signaling (AID 588533; active = well fitted inhibition curve with a large enough effect in the signal ratio, with a control signal flat, not every such curve was filed as active; the % refers to the signal ratio)
Method in brief: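 Antagonist-mode qHTS: compound titrations added to GRE-bla HeLa cells, then dexamethasone 2 nM final; 18 h, 37 C. CCF4 FRET fluorescence normalized to dexamethasone and DMSO; IC50 from Hill fit.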

[7] = target: Peroxisome proliferator-activated receptor delta (Homo sapiens) (UniProt Q03181); assay: qHTS assay for small molecule agonists of peroxisome proliferator-activated receptor delta signaling (AID 588534);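 also: 0% = DMSO basal wells and 100% = positive control agonist at 10 µM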
Sequence of Peroxisome proliferator-activated receptor delta (Homo sapiens) (Q03181 whole entry, looked up): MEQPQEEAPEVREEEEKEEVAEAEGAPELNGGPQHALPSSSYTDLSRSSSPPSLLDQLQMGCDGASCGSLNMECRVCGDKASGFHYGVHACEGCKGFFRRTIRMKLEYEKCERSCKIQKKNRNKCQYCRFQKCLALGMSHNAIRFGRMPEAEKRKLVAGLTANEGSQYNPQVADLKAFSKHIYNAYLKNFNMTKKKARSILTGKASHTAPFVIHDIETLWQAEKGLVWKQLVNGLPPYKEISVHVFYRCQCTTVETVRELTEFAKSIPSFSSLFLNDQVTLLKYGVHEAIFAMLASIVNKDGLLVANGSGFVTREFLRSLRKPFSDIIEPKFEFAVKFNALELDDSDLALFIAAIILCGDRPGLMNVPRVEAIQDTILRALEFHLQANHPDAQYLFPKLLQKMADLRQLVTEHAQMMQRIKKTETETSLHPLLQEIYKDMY
Method in brief: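 Cell-based beta-lactamase reporter assay run in agonist mode: cells seeded and incubated 5 hrs at 37 C, compounds added and incubated 18 hrs at 37 C. CCF4 dye fluorescence read after 2 hrs at RT; EC50 and efficacy from Hill fits.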

[8] = qHTS assay for small molecule antagonists of peroxisome proliferator-activated receptor delta signaling (AID 588535; active = well fitted inhibition curve with a large enough effect in the signal ratio, with a control signal flat, not every such curve was filed as active; the % refers to the signal ratio;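 as to max response: cells co-treated with a PPAR-delta agonist as stimulator during compound exposure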); conditions: HEK293T PPARd-UAS-bla, beta-lactamase FRET ratio, 18 h; 460 nm channel
Method in brief: (§1)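 Cell-based beta-lactamase assay in antagonist mode: 4000 HEK293T PPAR-delta-UAS-bla cells per well, 5 hr preincubation then 18 hr compound incubation at 37 C. IC50 obtained by Hill equation fitting.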

[9] = target: Peroxisome proliferator-activated receptor delta (Homo sapiens) (UniProt Q03181); assay: as above
Method in brief: as §1

[10] = target: Peroxisome proliferator-activated receptor gamma (Homo sapiens) (UniProt P37231); assay: qHTS assay for small molecule agonists of peroxisome proliferator-activated receptor gamma signaling (AID 588536; active = well fitted curve in the direction sought with a large enough effect in the signal ratio, with a control signal flat, not every such curve was filed as active; the % refers to the signal ratio;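 also: 0% = DMSO basal wells and 100% = rosiglitazone at 2 µM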)
Sequence of Peroxisome proliferator-activated receptor gamma (Homo sapiens) (P37231 whole entry, looked up): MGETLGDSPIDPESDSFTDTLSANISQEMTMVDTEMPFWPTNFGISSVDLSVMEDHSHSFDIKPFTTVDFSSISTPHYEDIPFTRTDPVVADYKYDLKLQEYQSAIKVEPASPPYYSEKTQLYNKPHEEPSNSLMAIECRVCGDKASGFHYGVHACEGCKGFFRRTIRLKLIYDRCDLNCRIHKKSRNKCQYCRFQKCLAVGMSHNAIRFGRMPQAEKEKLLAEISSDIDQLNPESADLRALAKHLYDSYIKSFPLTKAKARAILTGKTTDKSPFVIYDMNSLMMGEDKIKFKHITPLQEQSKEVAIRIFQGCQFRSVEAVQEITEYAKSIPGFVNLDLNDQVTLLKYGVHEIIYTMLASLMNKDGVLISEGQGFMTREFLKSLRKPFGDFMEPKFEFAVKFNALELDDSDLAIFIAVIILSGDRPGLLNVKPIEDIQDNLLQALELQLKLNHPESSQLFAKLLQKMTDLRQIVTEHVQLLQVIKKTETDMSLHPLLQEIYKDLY
Method in brief: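 PPAR-gamma-UAS-bla HEK293 cells in medium with 1% charcoal/dextran-treated FBS were exposed to compounds for 16 h at 37 C. Beta-lactamase activity was read with CCF4 substrate (405 nm excitation, 460/530 nm emission).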

[11] = target: Peroxisome proliferator-activated receptor gamma (Homo sapiens) (UniProt P37231); assay: qHTS assay for small molecule antagonists of peroxisome proliferator-activated receptor gamma signaling (AID 588537; active = well fitted inhibition curve with a large enough effect in the signal ratio, with a control signal flat, not every such curve was filed as active; the % refers to the signal ratio;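 also: reporter cells co-stimulated with 50 nM rosiglitazone agonist during compound treatment; % of control where 0% means no effect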)
Method in brief: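 Inhibitors of agonist-stimulated UAS-bla reporter activity were sought in HEK293 cells; rosiglitazone (50 nM) defined full signal and DMSO baseline. Curves fitted to Hill model gave IC50 and efficacy.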

[12] = qHTS assay for small molecule agonists of retinoid X receptor alpha signaling (AID 588544); conditions: HEK293T RXRa-UAS-bla, beta-lactamase reporter, 18 h; 530 nm emission;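 as to activation: 0% = DMSO basal wells and 100% = reference agonist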
[13] = target: Retinoic acid receptor RXR-alpha (Homo sapiens) (UniProt P19793); assay: as above
Sequence of Retinoic acid receptor RXR-alpha (Homo sapiens) (P19793 whole entry, looked up): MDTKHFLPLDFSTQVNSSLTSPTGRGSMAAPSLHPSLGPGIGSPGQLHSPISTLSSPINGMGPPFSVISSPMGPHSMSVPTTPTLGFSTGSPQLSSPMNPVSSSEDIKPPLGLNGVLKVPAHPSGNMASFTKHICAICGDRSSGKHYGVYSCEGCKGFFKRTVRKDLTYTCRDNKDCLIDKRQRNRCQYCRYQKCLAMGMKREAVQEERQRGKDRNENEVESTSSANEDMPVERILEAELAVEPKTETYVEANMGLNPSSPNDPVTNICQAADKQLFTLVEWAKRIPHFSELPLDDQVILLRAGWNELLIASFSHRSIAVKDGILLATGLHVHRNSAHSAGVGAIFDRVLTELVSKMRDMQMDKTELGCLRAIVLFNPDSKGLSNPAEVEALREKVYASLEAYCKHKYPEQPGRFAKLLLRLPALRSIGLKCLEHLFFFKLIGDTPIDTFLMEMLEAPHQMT

[14] = target: Thyroid hormone receptor beta (Homo sapiens) (UniProt P10828); assay: qHTS assay for small molecule agonists of thyroid hormone receptor beta signaling (AID 588545)
Sequence of Thyroid hormone receptor beta (Homo sapiens) (P10828 whole entry, looked up): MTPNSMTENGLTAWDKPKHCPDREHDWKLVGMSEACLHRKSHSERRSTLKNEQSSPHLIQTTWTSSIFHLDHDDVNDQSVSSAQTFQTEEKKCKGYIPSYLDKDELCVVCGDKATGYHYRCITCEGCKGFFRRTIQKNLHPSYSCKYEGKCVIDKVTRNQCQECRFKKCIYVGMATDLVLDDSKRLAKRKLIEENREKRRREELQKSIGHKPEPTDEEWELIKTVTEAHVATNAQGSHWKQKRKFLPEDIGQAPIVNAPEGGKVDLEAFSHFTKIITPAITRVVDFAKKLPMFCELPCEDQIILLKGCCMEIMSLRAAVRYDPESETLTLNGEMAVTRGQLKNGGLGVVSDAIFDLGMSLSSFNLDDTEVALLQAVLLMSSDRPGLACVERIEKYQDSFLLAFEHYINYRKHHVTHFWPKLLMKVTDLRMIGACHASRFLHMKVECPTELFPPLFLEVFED
Method in brief: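 HEK 293 TR-UAS-bla; agonist mode; 18 hrs, 37 C; CCF4, ex 405/em 460 and 530 nm; norm. T3 10 nM = 100%, DMSO = 0%; Hill fit → EC50, efficacy.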

[15] = qHTS assay for small molecule antagonists of retinoid X receptor alpha signaling (AID 588546; active = well fitted inhibition curve with a large enough effect in the signal ratio, with a control signal flat, not every such curve was filed as active; the % refers to the signal ratio); conditions: HEK293T RXRa-UAS-bla, beta-lactamase ratio, antagonist mode; measured here: W530 green channel, cytotoxicity proxy
Method in brief: (§2)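 Beta-lactamase reporter inhibition, read as CCF4 fluorescence ratio (ex 405, em 460/530 nm) after 2 h at RT. HEK293T UAS-bla cells, 2500/well, were stimulated with 9-cis-RA at 500 or 100 nM final alongside test compound for 18 h at 37 C.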

[16] = target: Retinoic acid receptor RXR-alpha (Homo sapiens) (UniProt P19793); assay: as above; conditions: HEK293T RXRa-UAS-bla, beta-lactamase ratio, antagonist mode
Method in brief: as §2

[17] = target: Thyroid hormone receptor beta (Homo sapiens) (UniProt P10828); assay: qHTS assay for small molecule antagonists of thyroid hormone receptor beta signaling (AID 588547; active = well fitted inhibition curve with a large enough effect in the signal ratio, with a control signal flat, not every such curve was filed as active; the % refers to the signal ratio); conditions: TR-UAS-bla HEK293, beta-lactamase ratio, antagonist mode, 18 h
Method in brief: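 Inhibition of T3-driven (0.4nM final) beta-lactamase reporter activity was measured over 0.59 nM to 92 uM compound after 18 h at 37 C. The cells were GripTite HEK293 TR-UAS-bla in charcoal/dextran-stripped serum, with CCF4 ratio read-out and IC50 from Hill fits.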

[18] = qHTS assay for small molecule agonists of the antioxidant response element (ARE) signaling pathway (AID 651741; active = well fitted activation curve with a large enough effect in the signal ratio; the % refers to the signal ratio; also: % of control where 0% means no effect)
Method in brief: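 Seeding 2,000 ARE-bla HepG2 cells per well preceded a 5 h incubation at 37 C/5% CO2 and a 16 h compound exposure at 37 C. Beta-lactamase reporter activity was then quantified by fluorescence after 2 h with LiveBLAzer B/G FRET substrate.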

[19] = qHTS assay for small molecule activators of the nuclear factor-kappa B (NF-kB) signaling pathway (AID 651749; active = well fitted activation curve with a large enough effect in the signal ratio; the % refers to the signal ratio; also: % of control where 0% means no effect); conditions: NF-kB-bla ME-180 cells, beta-lactamase FRET ratio, 16 h; activation: stronger effect = higher value
Method in brief: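 Stably transfected ME-180 line; NF-kB response element upstream of beta-lactamase. Treatment: compound or DMSO, 16 hr. Detection: fluorescent FRET substrate.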

[20] = target: Peroxisome proliferator-activated receptor alpha (Homo sapiens) (UniProt Q07869); assay: qHTS assay for small molecule agonists of the peroxisome proliferator-activated receptor alpha (PPARalpha) signaling pathway (AID 651778; active = well fitted curve in the direction sought with a large enough effect; an effect the other way counts as inactive or inconclusive; also: % of control where 0% means no effect); conditions: PathHunter PPARalpha complementation, chemiluminescence, 6 h; stronger effect = higher value
Method in brief: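 Chemiluminescence from complemented enzyme reported PPARalpha activation in cells after 6 hr of compound treatment at 37 C. The detection reagent was incubated for 60 min at room temperature, and compounds were scored as agonists.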

[21] = qHTS assay for small molecule agonists of the antioxidant response element (ARE) signaling pathway measured by Nrf2-dependant transcriptional activity (AID 720636; active = well fitted curve in the direction sought with a large enough effect in the repeat runs; an effect the other way counts as inactive or inconclusive;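 also: HepG2 cells with an ARE-driven luciferase reporter; % of control where 0% means no effect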)
Method in brief: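 HepG2 ARE-luc reporter line, 1% dialyzed FBS; 6 hr attachment at 37 C, compound pinned in, 16 hr at 37 C/5% CO2; ONE-Glo, 30 min RT, luminescence read.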

[22] = qHTS assay for small molecule agonists of the antioxidant response element (ARE) signaling pathway measured by Nrf2-dependant transcriptional activity - cell viability counter screen (AID 720653; active = well fitted curve in the direction sought with a large enough effect in the repeat runs; an effect the other way counts as inactive or inconclusive; also: % is scaled to controls: 0 for no effect and ±100 for the full control effect); conditions: ARE-bla HepG2 viability, CellTiter-Glo ATP luminescence, 16 h; max response: stronger effect = lower value
Method in brief: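 Cytotoxicity counter screen: intracellular ATP quantified by CellTiter-Glo luminescence in the same ARE-bla HepG2 plates, after 16 h compound exposure and a 2 h beta-lactamase substrate step.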

[23] = qHTS assay for cell viability of HEK293 cells (AID 743288; active = well fitted curve in the direction sought with a large enough effect; an effect the other way counts as inactive or inconclusive; also: % is scaled to controls: 0 for no effect and ±100 for the full control effect; nearly all actives have a fitted effect of over 50% in size); conditions: ATP luminescence (CellTiter-Glo), 18 h; max response: stronger effect = lower value
Method in brief: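 Environmental chemicals tested in qHTS format against parental HEK293 cells; 18 h treatment, 37 C; read-out ATP luminescence (CellTiter-Glo), 30 min RT development.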

[24] = qHTS assay for cell viability of the p53RE-bla HCT-116 cell line (AID 743292; active = well fitted curve in the direction sought with a large enough effect; an effect the other way counts as inactive or inconclusive; also: % is scaled to controls: 0 for no effect and ±100 for the full control effect; nearly all actives have a fitted effect of over 55% in size)
Method in brief: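 Luminescent ATP quantitation (CellTiter-Glo) served as the viability read-out; reagent was added after 16 h compound exposure at 37 C and read after 30 min at room temperature. Cells: p53RE-bla HCT-116, 4,000 per well.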

[25] = target: Nuclear receptor subfamily 1 group I member 2 (Rattus norvegicus) (UniProt Q9R1A7); assay: qHTS assay for small molecule activators of the rat pregnane X receptor (rPXR) signaling pathway (AID 651751; call rule not given here; also: 0% is about no effect); conditions: rPXR reporter cells, luciferase (One-Glo), 24 h
[26] = qHTS assay for small molecule activators of the human pregnane X receptor (PXR) signaling pathway (AID 720659; call rule not given here; also: 0% is about no effect)
[27] = Cytotoxicity counterscreen for inhibitors of SARS-CoV-2 cell entry (AID 1645845); also: nearly all actives have a fitted effect of over 50% in size; also: potency is read from the fitted curve at half-maximal effect
Method in brief: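 48 h compound treatment (after 1 h preincubation), HEK293-ACE2 cells, 37 C/5% CO2; ATP luminescence endpoint; normalized to cell wells and media blanks.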

[28] = VSVG counterscreen qHTS to identify inhibitors of SARS-CoV-2 cell entry (AID 1645847); also: potency is read from the fitted curve at half-maximal effect; nearly all actives have a fitted effect of over 65% in size
Method in brief: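 Expi293F/hACE2 cells, overnight plating; cpd 1 h, 37C/5% CO2; + VSV-G PP (MLV pseudotyping), 48 h; supernatant removed, Bright-Glo luciferase read. Norm: VSV-G PP and bald PP wells.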

[29] = qHTS for Inhibitors of the Functional Ribonucleoprotein Complex (vRNP) of Lassa (LASV) Arenavirus: LASV Primary Screen - GLuc reporter signal (AID 1347082; calls by dose curve; tested in HEK293 reporter line; also: % is scaled to controls: 0 for no effect and ±100 for the full control effect; nearly all actives have a fitted effect of over 60% in size)
[30] = qHTS for Inhibitors of the Functional Ribonucleoprotein Complex (vRNP) of Lymphocytic Choriomeningitis Arenaviruses (LCMV): Viability assay - alamar blue signal for LCMV Primary Screen (AID 1347085; calls by dose curve; tested in HEK293 reporter line; also: % is scaled to controls: 0 for no effect and ±100 for the full control effect; nearly all actives have a fitted effect of over 80% in size)
[31] = target: Nucleoprotein (Lymphocytic choriomeningitis virus (strain Armstrong)) (UniProt P09992); assay: qHTS for Inhibitors of the Functional Ribonucleoprotein Complex (vRNP) of Lymphocytic Choriomeningitis Arenaviruses (LCMV): LCMV Primary Screen - GLuc reporter signal (AID 1347086); also: % is scaled to controls: 0 for no effect and ±100 for the full control effect; nearly all actives have a fitted effect of over 70% in size
Sequence of Nucleoprotein (Lymphocytic choriomeningitis virus (strain Armstrong)) (P09992 whole entry, looked up): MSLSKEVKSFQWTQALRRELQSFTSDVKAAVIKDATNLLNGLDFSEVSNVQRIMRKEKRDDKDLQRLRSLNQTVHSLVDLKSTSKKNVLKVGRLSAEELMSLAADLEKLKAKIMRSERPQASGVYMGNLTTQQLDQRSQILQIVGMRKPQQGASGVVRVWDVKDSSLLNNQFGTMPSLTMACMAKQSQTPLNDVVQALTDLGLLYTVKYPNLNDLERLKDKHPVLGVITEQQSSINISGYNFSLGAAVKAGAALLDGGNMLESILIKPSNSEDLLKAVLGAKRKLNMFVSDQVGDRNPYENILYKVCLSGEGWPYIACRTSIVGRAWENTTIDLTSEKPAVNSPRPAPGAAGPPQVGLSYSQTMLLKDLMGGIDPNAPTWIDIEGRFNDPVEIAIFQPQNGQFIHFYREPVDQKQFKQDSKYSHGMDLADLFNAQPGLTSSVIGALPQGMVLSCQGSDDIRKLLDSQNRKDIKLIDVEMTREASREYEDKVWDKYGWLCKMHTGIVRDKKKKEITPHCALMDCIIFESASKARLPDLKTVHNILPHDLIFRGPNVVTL

[32] = Primary qHTS to identify inhibitors of SARS-CoV-2 cell entry (AID 1645846); conditions: activity change, negative = inhibition: at 57.1 µM (top of the series) unless noted; also: nearly all actives have a fitted effect of over 45% in size; also: potency is read from the fitted curve at half-maximal effect
Method in brief: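 HEK293-ACE2 (Expi293F, stable hACE2), 1500 cells/well, o/n 37C; cpd 23 nL pin, 1 h; MLV-PP w/ SARS-CoV-2-S (Wuhan-Hu-1, Δ19 C-term); 48 h 37C; Bright-Glo luminescence; normalized vs S-PP and bald PP.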

CCCCOP(=O)(O)OCCCC
-2.61%: max response [15]
inactive: Potency [1] | activation [2] -1.97% | outcome [3] | Potency [4] | activation [5] -1.37% | Potency [6] | Potency [7] | outcome [9] | outcome [10] | Potency [11] | outcome [13] | Potency [14] | max response [16] -17.7% | activity change % (negative = inhibition) [17] 3.56% | Potency [18] | activation [19] 1.33% | max response [20] -1.16% | Potency [21] | max response [22] -8.15% | max response [23] -9.76% | outcome [24] | max response [25] 5.92% | outcome [26]
24.1%: max response [8]
-20.1%: max response [12]

CCc1ccc(/C=C2/SC(=S)NC2=O)cc1
active: Potency [27] 10 µM

COC(=O)Nc1ccc(-c2nc(N3CCOCC3)c3cnn(C4CCN(Cc5cccnc5)CC4)c3n2)cc1
active: Potency [28] 9.61 µM

Oc1ccc2c(c1)OCC1(O)Cc3cc(O)c(O)cc3C21 (stereo unspecified)
inactive: Potency [29] | Potency [30] | Potency [31]

NC(=O)c1cccc2[nH]c(-c3ccc([C@H]4CCCN4)cc3F)nc12
inactive: Potency [29] | Potency [30] | Potency [31]
active: Potency [27] 11.2 µM | Potency [32] 31.6 µM

CN(C)CC[C@H](CSc1ccccc1)Nc1ccc(S(=O)(=O)NC(=O)c2ccc(N3CCN(Cc4ccccc4-c4ccc(Cl)cc4)CC3)cc2)cc1[N+](=O)[O-]
inactive: Potency [29] | Potency [30] | Potency [31] | Potency [27]
1.37%: activity change, negative = inhibition [32]
